# From publication PMC11062922 (Nature Chemical Biology, 2023)
# Read-outs that look alike come from different tables or passages of the source.
# Assays:
# Conditions in all cases: read-out: apparent Kd, n = 1
# PAK4 = tested on: PAK4
# PHKG2 = tested on: PHKG2
# PKN1 = tested on: PKN1
# [1] = compound concentrations:100 nM and 1000 nM (sheet 'Lestaurtinib' of Supplementary Table 1),run:Lestaurtinib_02766_R2,Plate:MR027
# [2] = compound concentrations:100 nM and 1000 nM (sheet 'Lestaurtinib' of Supplementary Table 1),run:Lestaurtinib_02768_R1,Plate:MR028
# [3] = compound concentrations:100 nM and 1000 nM (sheet 'Lestaurtinib' of Supplementary Table 1),run:Lestaurtinib_02795_R1,Plate:MR022
# [4] = compound concentrations:100 nM and 1000 nM (sheet 'Lestaurtinib' of Supplementary Table 1),run:Lestaurtinib_02795_R3,Plate:MR022
# [5] = compound concentrations:100 nM and 1000 nM (sheet 'Lestaurtinib' of Supplementary Table 1),run:Lestaurtinib_02896_R3,Plate:MR030
# [6] = compound concentrations:100 nM and 1000 nM (sheet 'Lestaurtinib' of Supplementary Table 1),run:Lestaurtinib_03172_R1,Plate:MR031
# [7] = compound concentrations:100 nM and 1000 nM (sheet 'Lestaurtinib' of Supplementary Table 1),run:Lestaurtinib_03172_R3,Plate:MR031
# [8] = compound concentrations:100 nM and 1000 nM (sheet 'Lestaurtinib' of Supplementary Table 1),run:Lestaurtinib_03252_R1,Plate:MR032
# [9] = compound concentrations:100 nM and 1000 nM (sheet 'Lestaurtinib' of Supplementary Table 1),run:Lestaurtinib_03252_R2,Plate:MR032
# [10] = compound concentrations:100 nM and 1000 nM (sheet 'Lestaurtinib' of Supplementary Table 1),run:Lestaurtinib_03260_R1,Plate:MR033
# [11] = compound concentrations:100 nM and 1000 nM (sheet 'Lestaurtinib' of Supplementary Table 1),run:Lestaurtinib_03260_R2,Plate:MR033
# [12] = compound concentrations:100 nM and 1000 nM (sheet 'Lestaurtinib' of Supplementary Table 1),run:Lestaurtinib_02339_R1,Plate:MR001
# [13] = compound concentrations:100 nM and 1000 nM (sheet 'Lestaurtinib' of Supplementary Table 1),run:Lestaurtinib_02339_R2,Plate:MR001
# [14] = compound concentrations:100 nM and 1000 nM (sheet 'Lestaurtinib' of Supplementary Table 1),run:Lestaurtinib_02364_R1,Plate:MR002
substance,measurement,setting,value
Lestaurtinib,potency estimated from few doses,PAK4; [1],0.0237 µM
same,potency estimated from few doses,PAK4; [2],0.0354 µM
same,potency estimated from few doses,"PAK4; compound concentrations:100 nM and 1000 nM (sheet 'Lestaurtinib' of Supplementary Table 1),run:Lestaurtinib_02768_R2,Plate:MR028",0.0295 µM
same,potency estimated from few doses,"PAK4; compound concentrations:100 nM and 1000 nM (sheet 'Lestaurtinib' of Supplementary Table 1),run:Lestaurtinib_02768_R3,Plate:MR028",0.0327 µM
same,potency estimated from few doses,PAK4; [3],0.0351 µM
same,potency estimated from few doses,"PAK4; compound concentrations:100 nM and 1000 nM (sheet 'Lestaurtinib' of Supplementary Table 1),run:Lestaurtinib_02795_R2,Plate:MR022",0.0297 µM
same,potency estimated from few doses,PAK4; [4],0.113 µM
same,potency estimated from few doses,"PAK4; compound concentrations:100 nM and 1000 nM (sheet 'Lestaurtinib' of Supplementary Table 1),run:Lestaurtinib_02802_R3,Plate:MR029",0.0248 µM
same,potency estimated from few doses,"PAK4; compound concentrations:100 nM and 1000 nM (sheet 'Lestaurtinib' of Supplementary Table 1),run:Lestaurtinib_02896_R1,Plate:MR030",0.0359 µM
same,potency estimated from few doses,"PAK4; compound concentrations:100 nM and 1000 nM (sheet 'Lestaurtinib' of Supplementary Table 1),run:Lestaurtinib_02896_R2,Plate:MR030",0.0301 µM
same,potency estimated from few doses,PAK4; [5],0.0362 µM
same,potency estimated from few doses,PAK4; [6],0.0327 µM
same,potency estimated from few doses,"PAK4; compound concentrations:100 nM and 1000 nM (sheet 'Lestaurtinib' of Supplementary Table 1),run:Lestaurtinib_03172_R2,Plate:MR031",0.0296 µM
same,potency estimated from few doses,PAK4; [7],0.0261 µM
same,potency estimated from few doses,PAK4; [8],0.0434 µM
same,potency estimated from few doses,PAK4; [9],0.0253 µM
same,potency estimated from few doses,PAK4; [10],0.0486 µM
same,potency estimated from few doses,PAK4; [11],0.048 µM
same,potency estimated from few doses,PHKG2; [12],0.838 µM
same,potency estimated from few doses,PHKG2; [13],0.142 µM
same,potency estimated from few doses,"PHKG2; compound concentrations:100 nM and 1000 nM (sheet 'Lestaurtinib' of Supplementary Table 1),run:Lestaurtinib_02339_R3,Plate:MR001",0.275 µM
same,potency estimated from few doses,PHKG2; [14],0.462 µM
same,potency estimated from few doses,"PHKG2; compound concentrations:100 nM and 1000 nM (sheet 'Lestaurtinib' of Supplementary Table 1),run:Lestaurtinib_02364_R2,Plate:MR002",0.36 µM
same,potency estimated from few doses,"PHKG2; compound concentrations:100 nM and 1000 nM (sheet 'Lestaurtinib' of Supplementary Table 1),run:Lestaurtinib_02364_R3,Plate:MR002",0.574 µM
same,potency estimated from few doses,"PHKG2; compound concentrations:100 nM and 1000 nM (sheet 'Lestaurtinib' of Supplementary Table 1),run:Lestaurtinib_02367_R1,Plate:MR003",0.323 µM
same,potency estimated from few doses,"PHKG2; compound concentrations:100 nM and 1000 nM (sheet 'Lestaurtinib' of Supplementary Table 1),run:Lestaurtinib_02367_R3,Plate:MR003",0.356 µM
same,potency estimated from few doses,"PHKG2; compound concentrations:100 nM and 1000 nM (sheet 'Lestaurtinib' of Supplementary Table 1),run:Lestaurtinib_02381_R1,Plate:MR004",0.137 µM
same,potency estimated from few doses,"PHKG2; compound concentrations:100 nM and 1000 nM (sheet 'Lestaurtinib' of Supplementary Table 1),run:Lestaurtinib_02381_R2,Plate:MR004",0.197 µM
same,potency estimated from few doses,"PHKG2; compound concentrations:100 nM and 1000 nM (sheet 'Lestaurtinib' of Supplementary Table 1),run:Lestaurtinib_02381_R3,Plate:MR004",0.144 µM
same,potency estimated from few doses,"PHKG2; compound concentrations:100 nM and 1000 nM (sheet 'Lestaurtinib' of Supplementary Table 1),run:Lestaurtinib_02422_R1,Plate:MR006",0.213 µM
same,potency estimated from few doses,"PHKG2; compound concentrations:100 nM and 1000 nM (sheet 'Lestaurtinib' of Supplementary Table 1),run:Lestaurtinib_02422_R2,Plate:MR006",0.0553 µM
same,potency estimated from few doses,"PHKG2; compound concentrations:100 nM and 1000 nM (sheet 'Lestaurtinib' of Supplementary Table 1),run:Lestaurtinib_02437_R1,Plate:MR007",0.135 µM
same,potency estimated from few doses,"PHKG2; compound concentrations:100 nM and 1000 nM (sheet 'Lestaurtinib' of Supplementary Table 1),run:Lestaurtinib_02443_R1,Plate:MR009",0.17 µM
same,potency estimated from few doses,"PHKG2; compound concentrations:100 nM and 1000 nM (sheet 'Lestaurtinib' of Supplementary Table 1),run:Lestaurtinib_02443_R2,Plate:MR009",0.193 µM
same,potency estimated from few doses,"PHKG2; compound concentrations:100 nM and 1000 nM (sheet 'Lestaurtinib' of Supplementary Table 1),run:Lestaurtinib_02443_R3,Plate:MR009",0.0992 µM
same,potency estimated from few doses,"PHKG2; compound concentrations:100 nM and 1000 nM (sheet 'Lestaurtinib' of Supplementary Table 1),run:Lestaurtinib_02473_R1,Plate:MR010",0.31 µM
same,potency estimated from few doses,"PHKG2; compound concentrations:100 nM and 1000 nM (sheet 'Lestaurtinib' of Supplementary Table 1),run:Lestaurtinib_02473_R2,Plate:MR010",0.228 µM
same,potency estimated from few doses,"PHKG2; compound concentrations:100 nM and 1000 nM (sheet 'Lestaurtinib' of Supplementary Table 1),run:Lestaurtinib_02473_R3,Plate:MR010",0.159 µM
same,potency estimated from few doses,"PHKG2; compound concentrations:100 nM and 1000 nM (sheet 'Lestaurtinib' of Supplementary Table 1),run:Lestaurtinib_02482_R1,Plate:MR011",0.197 µM
same,potency estimated from few doses,"PHKG2; compound concentrations:100 nM and 1000 nM (sheet 'Lestaurtinib' of Supplementary Table 1),run:Lestaurtinib_02482_R2,Plate:MR011",0.501 µM
same,potency estimated from few doses,"PHKG2; compound concentrations:100 nM and 1000 nM (sheet 'Lestaurtinib' of Supplementary Table 1),run:Lestaurtinib_02482_R3,Plate:MR011",0.248 µM
same,potency estimated from few doses,"PHKG2; compound concentrations:100 nM and 1000 nM (sheet 'Lestaurtinib' of Supplementary Table 1),run:Lestaurtinib_02496_R1,Plate:MR013",0.115 µM
same,potency estimated from few doses,"PHKG2; compound concentrations:100 nM and 1000 nM (sheet 'Lestaurtinib' of Supplementary Table 1),run:Lestaurtinib_02496_R2,Plate:MR013",0.362 µM
same,potency estimated from few doses,"PHKG2; compound concentrations:100 nM and 1000 nM (sheet 'Lestaurtinib' of Supplementary Table 1),run:Lestaurtinib_02496_R3,Plate:MR013",0.182 µM
same,potency estimated from few doses,"PHKG2; compound concentrations:100 nM and 1000 nM (sheet 'Lestaurtinib' of Supplementary Table 1),run:Lestaurtinib_02566_R1,Plate:MR014",0.309 µM
same,potency estimated from few doses,"PHKG2; compound concentrations:100 nM and 1000 nM (sheet 'Lestaurtinib' of Supplementary Table 1),run:Lestaurtinib_02566_R2,Plate:MR014",0.151 µM
same,potency estimated from few doses,"PHKG2; compound concentrations:100 nM and 1000 nM (sheet 'Lestaurtinib' of Supplementary Table 1),run:Lestaurtinib_02566_R3,Plate:MR014",0.182 µM
same,potency estimated from few doses,"PHKG2; compound concentrations:100 nM and 1000 nM (sheet 'Lestaurtinib' of Supplementary Table 1),run:Lestaurtinib_02572_R1,Plate:MR015",0.092 µM
same,potency estimated from few doses,"PHKG2; compound concentrations:100 nM and 1000 nM (sheet 'Lestaurtinib' of Supplementary Table 1),run:Lestaurtinib_02572_R2,Plate:MR015",0.444 µM
same,potency estimated from few doses,"PHKG2; compound concentrations:100 nM and 1000 nM (sheet 'Lestaurtinib' of Supplementary Table 1),run:Lestaurtinib_02584_R1,Plate:MR017",0.215 µM
same,potency estimated from few doses,"PHKG2; compound concentrations:100 nM and 1000 nM (sheet 'Lestaurtinib' of Supplementary Table 1),run:Lestaurtinib_02584_R2,Plate:MR017",0.239 µM
same,potency estimated from few doses,"PHKG2; compound concentrations:100 nM and 1000 nM (sheet 'Lestaurtinib' of Supplementary Table 1),run:Lestaurtinib_02606_R1,Plate:MR019",0.197 µM
same,potency estimated from few doses,"PHKG2; compound concentrations:100 nM and 1000 nM (sheet 'Lestaurtinib' of Supplementary Table 1),run:Lestaurtinib_02606_R2,Plate:MR019",0.175 µM
same,potency estimated from few doses,"PHKG2; compound concentrations:100 nM and 1000 nM (sheet 'Lestaurtinib' of Supplementary Table 1),run:Lestaurtinib_02606_R3,Plate:MR019",0.636 µM
same,potency estimated from few doses,"PHKG2; compound concentrations:100 nM and 1000 nM (sheet 'Lestaurtinib' of Supplementary Table 1),run:Lestaurtinib_02624_R1,Plate:MR020",0.39 µM
same,potency estimated from few doses,"PHKG2; compound concentrations:100 nM and 1000 nM (sheet 'Lestaurtinib' of Supplementary Table 1),run:Lestaurtinib_02624_R3,Plate:MR020",0.244 µM
same,potency estimated from few doses,"PHKG2; compound concentrations:100 nM and 1000 nM (sheet 'Lestaurtinib' of Supplementary Table 1),run:Lestaurtinib_02724_R1,Plate:MR021",0.27 µM
same,potency estimated from few doses,"PHKG2; compound concentrations:100 nM and 1000 nM (sheet 'Lestaurtinib' of Supplementary Table 1),run:Lestaurtinib_02724_R2,Plate:MR021",0.239 µM
same,potency estimated from few doses,"PHKG2; compound concentrations:100 nM and 1000 nM (sheet 'Lestaurtinib' of Supplementary Table 1),run:Lestaurtinib_02724_R3,Plate:MR021",0.18 µM
same,potency estimated from few doses,"PHKG2; compound concentrations:100 nM and 1000 nM (sheet 'Lestaurtinib' of Supplementary Table 1),run:Lestaurtinib_02741_R1,Plate:MR023",0.372 µM
same,potency estimated from few doses,"PHKG2; compound concentrations:100 nM and 1000 nM (sheet 'Lestaurtinib' of Supplementary Table 1),run:Lestaurtinib_02741_R2,Plate:MR023",0.355 µM
same,potency estimated from few doses,"PHKG2; compound concentrations:100 nM and 1000 nM (sheet 'Lestaurtinib' of Supplementary Table 1),run:Lestaurtinib_02741_R3,Plate:MR023",0.301 µM
same,potency estimated from few doses,"PHKG2; compound concentrations:100 nM and 1000 nM (sheet 'Lestaurtinib' of Supplementary Table 1),run:Lestaurtinib_02748_R1,Plate:MR024",0.208 µM
same,potency estimated from few doses,"PHKG2; compound concentrations:100 nM and 1000 nM (sheet 'Lestaurtinib' of Supplementary Table 1),run:Lestaurtinib_02748_R3,Plate:MR024",0.211 µM
same,potency estimated from few doses,"PHKG2; compound concentrations:100 nM and 1000 nM (sheet 'Lestaurtinib' of Supplementary Table 1),run:Lestaurtinib_02765_R1,Plate:MR026",0.637 µM
same,potency estimated from few doses,"PHKG2; compound concentrations:100 nM and 1000 nM (sheet 'Lestaurtinib' of Supplementary Table 1),run:Lestaurtinib_02765_R2,Plate:MR026",0.849 µM
same,potency estimated from few doses,"PHKG2; compound concentrations:100 nM and 1000 nM (sheet 'Lestaurtinib' of Supplementary Table 1),run:Lestaurtinib_02765_R3,Plate:MR026",0.487 µM
same,potency estimated from few doses,"PHKG2; compound concentrations:100 nM and 1000 nM (sheet 'Lestaurtinib' of Supplementary Table 1),run:Lestaurtinib_02766_R1,Plate:MR027",0.44 µM
same,potency estimated from few doses,PHKG2; [1],0.17 µM
same,potency estimated from few doses,PHKG2; [2],0.124 µM
same,potency estimated from few doses,PHKG2; [3],0.217 µM
same,potency estimated from few doses,PHKG2; [4],0.347 µM
same,potency estimated from few doses,"PHKG2; compound concentrations:100 nM and 1000 nM (sheet 'Lestaurtinib' of Supplementary Table 1),run:Lestaurtinib_02802_R2,Plate:MR029",0.197 µM
same,potency estimated from few doses,PHKG2; [5],0.25 µM
same,potency estimated from few doses,PHKG2; [6],0.153 µM
same,potency estimated from few doses,PHKG2; [7],0.213 µM
same,potency estimated from few doses,PHKG2; [8],0.635 µM
same,potency estimated from few doses,PHKG2; [9],0.0911 µM
same,potency estimated from few doses,PHKG2; [10],0.321 µM
same,potency estimated from few doses,PHKG2; [11],0.323 µM
same,potency estimated from few doses,"PHKG2; compound concentrations:100 nM and 1000 nM (sheet 'Lestaurtinib' of Supplementary Table 1),run:Lestaurtinib_03260_R3,Plate:MR033",0.212 µM
same,potency estimated from few doses,PKN1; [12],0.424 µM
same,potency estimated from few doses,PKN1; [13],0.316 µM
same,potency estimated from few doses,PKN1; [14],0.497 µM
